The values below come from PubChem BioAssay.

The structures appear in SMILES notation. Activity calls are given as the source filed them.

A short description of test [1]: E. coli DRC41 culture turbidity changes, primary screen, E. coli filamentation inducer project, strain DRC41, OD650, 48 h (AID 1152).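 Also: E. coli MC1000 strain DRC41 lacking acrAB efflux pump and sulA.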 To be noted: E. coli DRC41 (acrAB sulA), higher = more signal, called active from +8 up or from −8 down.
Test [2] is described as follows: small-molecule binders of probe aLefty1, primary screen, biochemical, small-molecule microarray, 635/667 nm fluorescence (AID 1153).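 Also: score merges spot fluorescence with signal-to-noise ratio from the scanned slide images.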 To be noted: higher = more signal.
Test [3] is described as follows: PSAC antagonists in infected red cells, primary screen, cell-based, P. falciparum Indochina, OD700, 1 h (AID 1154). As to conditions: P. falciparum Indochina infected RBC osmotic lysis, higher = more signal, called active from +8 up or from −8 down.
Test [4] is described as follows: PSAC antagonists in infected red cells, primary screen, cell-based, P. falciparum Indochina, OD700, 2 h (AID 1155).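 Also: lysis reports solute entry through the parasite surface anion channel PSAC; channel blockers reduce lysis of infected cells.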 As to conditions: P. falciparum Indochina infected erythrocytes, osmotic lysis OD700; higher = more signal, called active from +8 up or from −8 down.
The nature of test [5]: osmotic lysis modulators in infected erythrocytes, primary screen, PSAC antagonist project, cell-based, P. falciparum Indochina, OD700, 3 h (AID 1156). To be noted: higher = more signal, called active from +8 up or from −8 down.
Test [6] can be described thus: PSAC antagonists in infected red cells, primary screen, cell-based, P. falciparum Indochina, OD700, 18 h (AID 1157). As to conditions: P. falciparum Indochina infected erythrocytes, osmotic lysis OD700, 18 h; higher = more signal, called active from +8 up or from −8 down.
The nature of test [7]: modulators of S6 phosphorylation in cells, primary screen, cell-based, A549, cytoblot, luminescence, serum-stimulated (AID 1158).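 Also: serum-stimulated A549 lung adenocarcinoma cells; signal is phosphorylated S6 detected by cytoblot immunostaining with HRP secondary.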 To be noted: A549 phospho-S6 cytoblot, 5 h, higher = more signal.
Test [8] addresses NADPH oxidase 2 (Homo sapiens) (UniProt P04839). Kind of test: NOX2-dependent H2O2 signal modulators, primary screen, NOX inhibitor project, cell-based, HEK293-NOX2, PMA-stimulated, Amplex Red fluorescence (AID 1159). Also: test concentration not given here. To be noted: 45 min, higher = more signal, called active from +8 up or from −8 down.
The target in test [9] is NADPH oxidase 4 (Homo sapiens) (UniProt Q9NPH5). The test can be described thus: NOX4-dependent H2O2 signal modulators, primary screen, NOX inhibitor project, cell-based, HEK293-NOX4, tetracycline-induced, Amplex Red fluorescence (AID 1160). As to conditions: 45 min, higher = more signal, called active from +8 up or from −8 down.
Sequence of NADPH oxidase 4 (Homo sapiens) (Q9NPH5 whole entry, looked up): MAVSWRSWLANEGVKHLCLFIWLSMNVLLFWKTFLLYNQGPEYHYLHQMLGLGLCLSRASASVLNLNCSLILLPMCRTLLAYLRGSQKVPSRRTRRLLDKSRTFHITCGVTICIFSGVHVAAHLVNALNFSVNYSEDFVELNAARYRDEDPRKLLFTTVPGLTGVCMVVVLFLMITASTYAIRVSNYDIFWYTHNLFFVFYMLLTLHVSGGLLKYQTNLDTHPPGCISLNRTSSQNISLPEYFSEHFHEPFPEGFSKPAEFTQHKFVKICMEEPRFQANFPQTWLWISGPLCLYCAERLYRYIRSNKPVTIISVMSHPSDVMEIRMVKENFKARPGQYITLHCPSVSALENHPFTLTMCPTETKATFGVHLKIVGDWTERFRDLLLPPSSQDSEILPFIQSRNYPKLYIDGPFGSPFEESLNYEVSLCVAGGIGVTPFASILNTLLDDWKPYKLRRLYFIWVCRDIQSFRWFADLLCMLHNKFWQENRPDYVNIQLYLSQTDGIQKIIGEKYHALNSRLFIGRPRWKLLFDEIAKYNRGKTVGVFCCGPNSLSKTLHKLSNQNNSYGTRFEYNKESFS
Test [10] deals with NADPH oxidase 5 (Homo sapiens) (UniProt Q96PH1). Kind of test: NOX5-dependent H2O2 signal modulators, primary screen, NOX inhibitor project, cell-based, HEK293-NOX5, Amplex Red fluorescence (AID 1161). As to conditions: HEK293-NOX5, ionomycin, 45 min, higher = more signal.
Sequence of NADPH oxidase 5 (Homo sapiens) (Q96PH1 whole entry, looked up): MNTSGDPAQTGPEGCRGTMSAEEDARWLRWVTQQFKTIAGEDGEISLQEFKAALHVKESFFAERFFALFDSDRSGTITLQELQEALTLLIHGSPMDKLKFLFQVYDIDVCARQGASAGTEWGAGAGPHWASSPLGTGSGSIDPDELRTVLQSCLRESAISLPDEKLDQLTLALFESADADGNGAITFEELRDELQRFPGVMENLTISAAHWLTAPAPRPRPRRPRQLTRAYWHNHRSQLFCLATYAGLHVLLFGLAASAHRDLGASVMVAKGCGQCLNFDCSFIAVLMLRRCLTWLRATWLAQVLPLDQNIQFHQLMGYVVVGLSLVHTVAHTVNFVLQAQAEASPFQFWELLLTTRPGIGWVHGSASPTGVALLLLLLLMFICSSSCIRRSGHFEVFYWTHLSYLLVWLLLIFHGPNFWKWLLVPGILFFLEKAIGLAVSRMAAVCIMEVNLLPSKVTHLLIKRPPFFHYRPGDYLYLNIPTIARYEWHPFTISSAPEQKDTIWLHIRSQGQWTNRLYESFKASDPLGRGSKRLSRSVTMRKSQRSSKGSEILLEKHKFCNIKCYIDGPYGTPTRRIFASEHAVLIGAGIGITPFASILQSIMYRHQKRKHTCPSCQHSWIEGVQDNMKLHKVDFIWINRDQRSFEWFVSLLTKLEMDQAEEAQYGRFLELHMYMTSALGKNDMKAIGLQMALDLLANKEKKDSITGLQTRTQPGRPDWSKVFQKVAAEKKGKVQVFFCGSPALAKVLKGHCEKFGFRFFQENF
The nature of test [11]: A549 cell viability effects, profiling panel, calcein-AM fluorescence, 48 h, basal (AID 1162). Also: test concentration not given here. As to conditions: higher = more signal.
Test [12] can be described thus: adipocyte viability effects, profiling panel, cell-based, 3T3-L1 adipocytes, calcein-AM fluorescence, 48 h, basal (AID 1163). Also: test concentration not given here. As to conditions: 3T3-L1 adipocytes viability, higher = more signal.
A short description of test [13]: HepG2 cell viability effects, profiling panel, calcein-AM fluorescence, 48 h, basal (AID 1164). Also: test concentration not given here. To be noted: higher = more signal.
Test [14] is described as follows: MM1S cell viability effects, profiling panel, calcein-AM fluorescence, 48 h, basal (AID 1165).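 Also: viability of MM1S multiple myeloma cells under basal unstimulated conditions; test concentration not given here.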 As to conditions: higher = more signal.
The nature of test [15]: basal RPMI8226 viability, no added stimulus, profiling panel, cell-based, calcein-AM fluorescence, 48 h, PK04 Diversity Set (AID 1166).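 Also: cells grown under basal conditions without added stimulus; test concentration not given here.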 As to conditions: RPMI8226 myeloma viability, higher = more signal.
Test [16] can be described thus: basal HepG2 mitochondrial membrane potential changes, profiling panel, cell-based, JC-1 fluorescence, 24 h, 100 nL compound (AID 1167). Also: test concentration not given here. As to conditions: higher = more signal.
Test [17] can be described thus: basal 3T3-L1 adipocyte mitochondrial potential changes, profiling panel, cell-based, JC-1 fluorescence, 3T3-L1 adipocytes, 24 h, 100 nL compound (AID 1168). Also: test concentration not given here. To be noted: JC-1 mitochondrial fluorescence, higher = more signal, called active from +8 up or from −8 down.
Test [18] can be described thus: basal RPMI8226 mitochondrial membrane potential changes, profiling panel, cell-based, JC-1 fluorescence, 24 h, 100 nL compound (AID 1169). Also: test concentration not given here. To be noted: RPMI8226 myeloma, JC-1 mitochondrial potential fluorescence, higher = more signal.
A short description of test [19]: basal MM1S mitochondrial membrane potential changes, profiling panel, cell-based, JC-1 fluorescence, 24 h, 100 nL compound (AID 1170). Also: test concentration not given here. As to conditions: higher = more signal.
Test [20] can be described thus: A549 lung cancer cell viability effects, profiling panel, resazurin fluorescence, 24 h, PK04 Diversity Set (AID 1171). Also: test concentration not given here. As to conditions: higher = more signal, called active from +8 up or from −8 down.

Sequence of NADPH oxidase 2 (Homo sapiens) (P04839 whole entry, looked up): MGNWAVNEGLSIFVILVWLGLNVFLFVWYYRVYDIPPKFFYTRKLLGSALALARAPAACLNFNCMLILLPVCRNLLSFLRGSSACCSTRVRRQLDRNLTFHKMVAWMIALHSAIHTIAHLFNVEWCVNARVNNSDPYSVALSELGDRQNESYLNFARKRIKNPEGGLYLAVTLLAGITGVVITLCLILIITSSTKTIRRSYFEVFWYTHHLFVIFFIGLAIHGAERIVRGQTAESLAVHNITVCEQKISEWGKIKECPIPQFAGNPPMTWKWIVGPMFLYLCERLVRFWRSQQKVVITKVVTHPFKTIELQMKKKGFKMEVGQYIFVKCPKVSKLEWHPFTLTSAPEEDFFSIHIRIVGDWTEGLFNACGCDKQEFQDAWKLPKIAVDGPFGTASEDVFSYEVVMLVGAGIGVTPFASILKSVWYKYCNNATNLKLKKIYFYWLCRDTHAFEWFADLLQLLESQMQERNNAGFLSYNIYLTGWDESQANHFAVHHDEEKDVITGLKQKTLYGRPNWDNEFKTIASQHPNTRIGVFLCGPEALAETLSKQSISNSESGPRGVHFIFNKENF

Regarding `COc1ccc([Si](C)(C)[C@@H]2[C@@H](CC(=O)N3Cc4ccccc4C[C@H]3CO)O[C@]3(C(=O)N(Cc4ccc(N5CCOC5=O)cc4)c4ccccc43)[C@H]2C)cc1`, the z-score in test [1] is 0.378 (inactive); in [3], 8.18 (active); in test [4], 1.59 (inactive); in [5], 0.374 (inactive); in [6], 0.892 (inactive); in [7], 0.982. The z-score is 0.393 (inactive) in [8]; 1.15 (inactive) in test [9]; 1.88 in test [10]; 0.369 in [11]; 0.704 in test [12]; 0.115 in test [13]. Moreover, the z-score in test [14] is -1.07; in test [15], -0.876; in [16], 0.966; in test [17], 1 (inactive); in test [18], -1.11; in test [19], 0.359. For the same compound, in test [20], the z-score is -0.674 (inactive). The compound also returned a composite z-score in [2] of -0.0868.

Turning to `CCOc1cc(C(O)C2C=CC3C(=O)N(c4ccccc4)C(=O)C3N2Nc2ccccc2F)ccc1O` (stereo not given), the z-score in [1] was -0.469 (inactive); in test [3] it was 6.56 (inactive); in test [4], 1.27 (inactive); in test [5], -0.0788 (inactive); in test [6], 0.926 (inactive); in test [7], -0.824. The z-score was -2.32 (inactive) in [8]; -4.37 (inactive) in [9]; -4.13 in [10]; 0.0113 in test [11]; 0.521 in test [12]; 0.294 in test [13]. Further, the z-score is -0.495 in [14]; -0.18 in test [15]; -1.58 in test [16]; -0.945 (inactive) in test [17]; -0.853 in test [18]; 0.699 in test [19]. The z-score in [20] was -0.928 (inactive). Further, the composite z-score in test [2] worked out at 0.875.

Turning to `Cc1ccccc1C(O)C1C=CC2C(=O)N(c3ccccc3)C(=O)C2N1Nc1ccccc1` (stereo not given), the z-score in test [1] is -0.29 (inactive); in test [3], 20.1 (active); in test [4], 3.73 (inactive); in test [5], 0.214 (inactive); in test [6], 1.59 (inactive); in test [7], -0.495. The z-score in [8] is -1.85 (inactive); in test [9] it was -2.96 (inactive); in [10] it was -2.44; in test [11], -0.0545; in [12] it was -1.17; in [13] it was 1.8. Besides, the z-score in test [14] is 0.928; in test [15], -0.645; in test [16] it was -0.978; in test [17] it was -0.703 (inactive); in test [18] it was -0.318; in test [19], -0.638. The z-score in test [20] is 0.0292 (inactive). Besides, in test [2], the composite z-score worked out at 0.271.

Turning to `O=C1NC(=O)C2C1C=CC(C(O)c1ccc([N+](=O)[O-])cc1)N2Nc1ccccn1` (stereo not given), the z-score is -0.55 (inactive) in test [1]; 0.406 (inactive) in [3]; 0.74 (inactive) in [4]; 0.067 (inactive) in test [5]; 0.581 (inactive) in test [6]; -0.466 in test [7]. The z-score in [8] is -0.728 (inactive); in test [9], -2.61 (inactive); in test [10] it was -1.96; in [11], 0.0411; in [12] it was -0.379; in test [13], -0.357. The z-score was -0.492 in test [14]; -1.07 in [15]; -0.969 in test [16]; -0.713 (inactive) in [17]; -0.284 in test [18]; 0.339 in test [19]. The z-score in test [20] is -0.0648 (inactive). The composite z-score in [2] was -0.112.

With `C=C(CCCC)/C(=C/C[C@H](OC(C)=O)c1cccc(OCCO)c1)c1cnc2ccccc2c1`, the z-score in test [1] is 0.186 (inactive); in test [3], 23.7 (active); in test [4], 6.09 (inactive); in test [5], 1.94 (inactive); in test [6] it was 1.34 (inactive); in test [7], -0.33. Also, the z-score was -0.532 (inactive) in test [8]; -0.294 (inactive) in test [9]; -1.76 in test [10]; 0.955 in test [11]; 1.16 in [12]; 0.301 in [13]. Besides, the z-score is -3.13 in test [14]; -1.26 in test [15]; 1.86 in test [16]; 0.0664 (inactive) in test [17]; -0.205 in [18]; -0.209 in [19]. The z-score in test [20] was 0.395 (inactive). The same compound displayed a composite z-score in test [2] of -0.193.

As to `CC(C)(C)N1CC=CC23O[C@@H]4C=CCCOC(=O)C4[C@H]2C(=O)N(CCCCCCO)[C@@H]3C1=O` (stereo not given in full), the z-score is 0.0094 (inactive) in test [1]; 0.683 (inactive) in [3]; 0.181 (inactive) in test [4]; 0.639 (inactive) in [5]; 0.233 (inactive) in test [6]; 1.78 in [7]. For the same compound, the z-score in test [8] is 0.882 (inactive); in test [9], -0.0325 (inactive); in [10], 2.08; in test [11], 0.0905; in [12], -2.98; in test [13], 0.952. Further, the z-score in [14] is 1.35; in test [15], 0.229; in test [16], 0.212; in test [17], -0.501 (inactive); in [18] it was -0.0402; in test [19], -0.516. In addition, the z-score in test [20] is -0.523 (inactive). In test [2], this compound returned a composite z-score of 0.365.

Turning to `O=C(NCCN1CCOCC1)[C@@H]1c2ccccc2C(=O)N(Cc2ccccc2C(F)(F)F)[C@H]1c1ccc(CO)cc1`, the z-score in test [1] is 0.736 (inactive); in [3] it was 2.76 (inactive); in [4] it was -0.191 (inactive); in [5], 1.15 (inactive); in [6] it was 0.158 (inactive); in [7], -0.328. The z-score in test [8] is 0.523 (inactive); in [9] it was 0.484 (inactive); in test [10], 0.772; in [11], 1.9; in test [12] it was 0.783; in [13] it was 0.893. Besides, the z-score in [14] is 0.561; in test [15], -0.588; in test [16] it was 2.59; in test [17], -0.0687 (inactive); in [18], -0.335; in [19], -0.109. For the same compound, in [20], the z-score is 1.94 (inactive). The composite z-score in test [2] is -0.418.

Take `CC(C)C[C@H]1NC(=O)C([C@@H](C)OCc2ccccc2)NC(=O)[C@@]23C(=O)N[C@@H](Cc4ccccc4)C2[C@H](C)[C@@]2(C)O[C@H]2C3/C=C/C/C=C\CNC1=O` (stereo not given in full): the z-score is -0.629 (inactive) in [1]; 1.44 (inactive) in test [3]; -0.387 (inactive) in [4]; -0.0195 (inactive) in test [5]; 0.0591 (inactive) in [6]; 0.298 in test [7]. Besides, the z-score is 0.569 (inactive) in test [8]; 0.742 (inactive) in [9]; -2.51 in [10]; -0.469 in [11]; 1.9 in [12]; -0.3 in test [13]. For the same compound, the z-score is -0.936 in test [14]; -1.53 in test [15]; 0.169 in test [16]; 0.679 (inactive) in test [17]; -0.872 in test [18]; 0.277 in [19]. The z-score in [20] is 0.154 (inactive). In test [2], this compound gave a composite z-score of 0.0361.

On to `O=C(NCCN1CCOCC1)[C@@H]1c2ccccc2C(=O)N(Cc2ccc(OC(F)(F)F)cc2)[C@H]1c1ccc(CO)cc1`, for which the z-score in test [1] is -0.288 (inactive); in test [3], 1.09 (inactive); in test [4], 0.655 (inactive); in [5], 1.74 (inactive); in test [6] it was -0.161 (inactive); in test [7], -0.219. For the same compound, the z-score was 0.134 (inactive) in test [8]; 0.891 (inactive) in test [9]; 2.07 in test [10]; 3.01 in test [11]; 1.04 in test [12]; 0.113 in [13]. For the same compound, the z-score was 0.0559 in test [14]; -0.231 in test [15]; 2.31 in test [16]; 0.229 (inactive) in [17]; 1.04 in test [18]; 0.745 in test [19]. Further, in test [20], the z-score was 0.614 (inactive). Further, in test [2], the composite z-score is -0.222.
